Results on 17 molecules are retold here after ChEMBL document CHEMBL1961873, “Compounds: GSK PKIS; Assays: Nanosyn kinase panel” (2012).

Usually inhibition stands for the relative decrease from the control value, in per cent.

For test [1], the system named is Tyrosine-protein kinase ABL1 (Homo sapiens), P00519 [T315I]. The following applies: at 1 µM.
Test [2] has as its system Tyrosine-protein kinase ABL1 (Homo sapiens), P00519 [Y253F]. To be noted: at 0.1 µM.
For test [3] the test system is unchanged. The following applies: at 1 µM.
For test [4], the target named is Tyrosine-protein kinase ABL1 (Homo sapiens) (UniProt P00519). To be noted: at 0.1 µM.
The target is the same in test [5]. To be noted: at 1 µM.
The target in test [6] is ALK tyrosine kinase receptor (Homo sapiens) (UniProt Q9UM73). To be noted: at 0.1 µM.
Chain of ALK tyrosine kinase receptor (Homo sapiens) (Q9UM73 19-1620 limits assumed): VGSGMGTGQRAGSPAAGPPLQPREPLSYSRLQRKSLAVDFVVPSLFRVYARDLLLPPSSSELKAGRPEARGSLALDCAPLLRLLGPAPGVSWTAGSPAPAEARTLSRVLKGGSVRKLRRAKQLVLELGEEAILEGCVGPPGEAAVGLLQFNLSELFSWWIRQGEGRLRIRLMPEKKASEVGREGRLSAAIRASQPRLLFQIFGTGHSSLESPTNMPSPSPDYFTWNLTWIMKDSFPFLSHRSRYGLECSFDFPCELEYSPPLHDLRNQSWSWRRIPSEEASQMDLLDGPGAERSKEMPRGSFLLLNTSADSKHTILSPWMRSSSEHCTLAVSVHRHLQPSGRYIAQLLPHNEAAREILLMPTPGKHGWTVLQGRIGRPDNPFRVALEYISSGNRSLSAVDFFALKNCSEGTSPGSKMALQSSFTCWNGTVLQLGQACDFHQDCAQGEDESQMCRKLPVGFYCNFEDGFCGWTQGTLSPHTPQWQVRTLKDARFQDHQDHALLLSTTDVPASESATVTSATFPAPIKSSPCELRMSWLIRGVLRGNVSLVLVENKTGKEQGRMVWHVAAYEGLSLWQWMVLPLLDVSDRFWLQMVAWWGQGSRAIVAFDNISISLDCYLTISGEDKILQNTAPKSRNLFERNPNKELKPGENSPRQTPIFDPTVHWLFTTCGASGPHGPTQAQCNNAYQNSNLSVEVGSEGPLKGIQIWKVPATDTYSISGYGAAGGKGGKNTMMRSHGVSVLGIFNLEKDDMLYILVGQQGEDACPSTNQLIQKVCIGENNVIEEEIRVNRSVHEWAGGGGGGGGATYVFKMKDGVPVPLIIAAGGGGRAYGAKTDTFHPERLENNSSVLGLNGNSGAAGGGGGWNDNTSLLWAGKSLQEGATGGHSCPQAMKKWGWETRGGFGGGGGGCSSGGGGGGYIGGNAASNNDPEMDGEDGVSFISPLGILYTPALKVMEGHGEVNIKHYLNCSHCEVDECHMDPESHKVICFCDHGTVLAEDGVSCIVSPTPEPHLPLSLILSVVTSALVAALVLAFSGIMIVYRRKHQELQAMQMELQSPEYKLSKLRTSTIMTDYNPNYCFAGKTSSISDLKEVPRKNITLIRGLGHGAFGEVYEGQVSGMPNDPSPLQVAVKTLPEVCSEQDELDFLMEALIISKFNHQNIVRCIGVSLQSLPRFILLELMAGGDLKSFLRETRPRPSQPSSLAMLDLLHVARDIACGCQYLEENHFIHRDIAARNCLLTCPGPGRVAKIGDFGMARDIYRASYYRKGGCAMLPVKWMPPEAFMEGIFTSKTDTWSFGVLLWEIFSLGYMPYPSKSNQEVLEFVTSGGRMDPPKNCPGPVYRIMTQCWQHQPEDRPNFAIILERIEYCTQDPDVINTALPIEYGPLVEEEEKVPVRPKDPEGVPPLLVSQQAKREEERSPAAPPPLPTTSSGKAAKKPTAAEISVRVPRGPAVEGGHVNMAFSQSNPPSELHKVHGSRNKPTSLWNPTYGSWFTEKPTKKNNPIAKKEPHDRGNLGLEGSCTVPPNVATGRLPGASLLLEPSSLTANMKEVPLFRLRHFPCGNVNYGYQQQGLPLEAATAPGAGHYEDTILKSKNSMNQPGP
Test [7] shares this target. To be noted: at 1 µM.
The target in test [8] is Tyrosine-protein kinase ABL2 (Homo sapiens) (UniProt P42684). The following applies: at 0.1 µM.
Chain of Tyrosine-protein kinase ABL2 (Homo sapiens) (P42684 whole entry): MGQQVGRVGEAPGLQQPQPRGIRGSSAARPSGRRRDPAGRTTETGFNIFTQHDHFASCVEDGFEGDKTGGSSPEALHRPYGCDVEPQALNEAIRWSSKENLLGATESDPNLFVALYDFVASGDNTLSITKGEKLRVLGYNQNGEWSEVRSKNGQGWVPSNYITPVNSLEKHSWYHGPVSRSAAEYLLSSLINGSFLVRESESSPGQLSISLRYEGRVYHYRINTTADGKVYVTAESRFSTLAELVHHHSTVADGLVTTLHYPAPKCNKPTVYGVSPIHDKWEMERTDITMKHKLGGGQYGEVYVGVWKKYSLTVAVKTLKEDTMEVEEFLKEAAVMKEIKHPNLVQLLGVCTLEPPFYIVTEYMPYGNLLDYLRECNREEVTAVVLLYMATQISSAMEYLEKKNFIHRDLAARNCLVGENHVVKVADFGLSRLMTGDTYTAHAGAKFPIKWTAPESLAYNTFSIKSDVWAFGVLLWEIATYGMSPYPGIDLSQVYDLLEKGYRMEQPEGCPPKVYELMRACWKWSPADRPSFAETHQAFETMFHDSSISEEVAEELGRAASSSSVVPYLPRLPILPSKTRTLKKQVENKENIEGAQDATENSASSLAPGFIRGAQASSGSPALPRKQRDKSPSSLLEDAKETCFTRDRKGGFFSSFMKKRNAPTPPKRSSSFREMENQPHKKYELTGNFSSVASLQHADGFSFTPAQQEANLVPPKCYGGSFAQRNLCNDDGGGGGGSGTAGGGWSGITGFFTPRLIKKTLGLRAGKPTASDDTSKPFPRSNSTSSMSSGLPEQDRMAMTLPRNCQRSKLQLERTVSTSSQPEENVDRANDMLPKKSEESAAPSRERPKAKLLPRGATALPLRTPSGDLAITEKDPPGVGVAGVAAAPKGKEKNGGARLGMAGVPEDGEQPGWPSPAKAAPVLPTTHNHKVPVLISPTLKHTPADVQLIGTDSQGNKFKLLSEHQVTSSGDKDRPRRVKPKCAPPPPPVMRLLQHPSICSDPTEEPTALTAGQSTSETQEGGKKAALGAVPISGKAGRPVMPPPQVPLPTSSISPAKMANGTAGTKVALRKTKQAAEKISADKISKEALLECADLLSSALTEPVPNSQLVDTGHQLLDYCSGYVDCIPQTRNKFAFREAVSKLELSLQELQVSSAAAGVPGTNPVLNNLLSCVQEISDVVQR
Test [9] has the same target. To be noted: at 1 µM.
Test [10] has as its target Tyrosine-protein kinase receptor UFO (Homo sapiens) (UniProt P30530). The following applies: at 0.1 µM.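 Further: values are mean percent inhibition of AXL from the GSK PKIS screen.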

Chain of Tyrosine-protein kinase receptor UFO (Homo sapiens) (P30530 whole entry): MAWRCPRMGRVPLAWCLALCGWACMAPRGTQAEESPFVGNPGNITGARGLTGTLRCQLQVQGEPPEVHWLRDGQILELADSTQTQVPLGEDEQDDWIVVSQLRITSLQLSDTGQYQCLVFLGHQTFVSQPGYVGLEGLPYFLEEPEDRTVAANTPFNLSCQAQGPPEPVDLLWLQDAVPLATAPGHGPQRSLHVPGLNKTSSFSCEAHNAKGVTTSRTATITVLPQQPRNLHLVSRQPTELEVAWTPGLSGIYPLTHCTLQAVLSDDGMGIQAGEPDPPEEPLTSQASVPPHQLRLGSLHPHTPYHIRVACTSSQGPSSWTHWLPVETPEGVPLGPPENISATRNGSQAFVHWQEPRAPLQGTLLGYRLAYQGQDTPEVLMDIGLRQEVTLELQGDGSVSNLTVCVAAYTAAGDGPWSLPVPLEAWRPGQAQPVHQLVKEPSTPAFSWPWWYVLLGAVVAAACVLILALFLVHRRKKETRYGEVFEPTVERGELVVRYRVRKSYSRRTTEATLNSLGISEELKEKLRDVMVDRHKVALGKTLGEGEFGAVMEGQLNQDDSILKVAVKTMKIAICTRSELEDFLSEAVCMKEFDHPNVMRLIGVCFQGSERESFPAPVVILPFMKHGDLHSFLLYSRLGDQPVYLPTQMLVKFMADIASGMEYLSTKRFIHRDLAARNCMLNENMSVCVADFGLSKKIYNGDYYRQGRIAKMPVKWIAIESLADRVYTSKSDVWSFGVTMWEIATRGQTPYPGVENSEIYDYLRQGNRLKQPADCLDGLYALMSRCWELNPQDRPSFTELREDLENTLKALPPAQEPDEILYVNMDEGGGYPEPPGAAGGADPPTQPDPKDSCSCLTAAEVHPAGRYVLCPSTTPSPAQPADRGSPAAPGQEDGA

With `N#Cc1c(NC(=O)c2ccc(F)cc2)sc2c1CCCC2`, the inhibition in [1] was -0.02%; in test [2] it was 0.83%; in test [3], 1.49%; in test [4], 1.79%; in test [5], 4.24%; in test [6], -0.03%. Also, the inhibition in test [7] was 1.01%; in test [8], 3.54%; in [9], 2.41%; in test [10], -1.93%.
Take `Nc1nc(-c2ccc(F)cc2)c(-c2ccc3ncccc3n2)s1`: the inhibition in test [1] is 6.49%; in [2], 9.13%; in test [3] it was 26.9%; in test [4], 9.42%; in test [5] it was 27.8%; in test [6] it was 3.27%. For the same molecule, the inhibition in [7] is 5.68%; in test [8], 6.71%; in [9], 20.1%; in test [10], -5.15%.
In the case of `COc1ccc(-c2nn3ncccc3c2-c2ccnc(Nc3ccc4c(c3)OCCO4)n2)cc1`, the inhibition in test [1] stood at 32.3%; in [2] it was 2.95%; in [3], 33.3%; in [4] it was 2.5%; in test [5] it was 25.8%; in [6] it was 8.08%. Further, the inhibition worked out at 35.2% in test [7], 5.47% in test [8], 33.2% in test [9] and 1.61% in test [10].
For `Nc1ncc(-c2cccc(S(N)(=O)=O)c2)c2scc(-c3ccc(F)c(Cl)c3)c12`, the inhibition in [1] is 35%; in [2], 62.6%; in [3], 92.4%; in test [4], 60.5%; in [5] it was 87.6%; in test [6] it was 4.32%. Moreover, the inhibition in [7] was 13.8%; in test [8] it was 35.4%; in [9], 78.4%; in test [10], -4.87%.
As for `COc1ccc(-c2cc3c(N)ncnc3o2)cc1`, the inhibition in [1] was 2.97%; in test [2] it was -0.25%; in test [3] it was 10.8%; in [4], 2.28%; in test [5], 11.4%; in [6], -1.19%. Further, the inhibition in test [7] was 1.1%; in test [8], 0.1%; in test [9], 5.3%; in [10], 2.44%.
Regarding `CCCN(CCS(C)(=O)=O)Cc1ccc(-c2ccc3ncnc(Nc4ccc(OCc5cccc(F)c5)c(Cl)c4)c3c2)o1`, the inhibition came to 2.18% in test [1]; 3.73% in test [2]; 3.01% in test [3]; 6.06% in [4]; 6.41% in test [5]; 1.67% in [6]. Moreover, the inhibition in test [7] is 4.89%; in test [8], 7.3%; in [9], 5.25%; in test [10], -1.63%.
On to `COc1cccc(-n2ncc3c(N/N=C/c4ccc(F)cc4)ncnc32)c1`, for which the inhibition in test [1] was 38.8%; in test [2] it was 58.5%; in test [3], 86.1%; in test [4] it was 21.1%; in test [5], 75.8%; in test [6], 2.82%. The inhibition is 3.76% in [7], 9.51% in test [8], 57.9% in test [9] and -4.72% in test [10].
For the molecule `O=C(Nc1n[nH]c2cc(-c3ccc(F)cc3)ccc12)C1CC1`, the inhibition is 69.4% in [1]; 10.8% in test [2]; 40.1% in test [3]; 5.81% in [4]; 40.4% in [5]; 1.12% in [6]. In addition, the inhibition in test [7] is 2.06%; in [8], 3.46%; in [9], 12.3%; in [10], -5.44%.
On to `c1ccc(-c2nc3n(c2-c2ccc4c(c2)OCO4)CCC3)nc1`, for which the inhibition in test [1] turned out to be 6.07%; in test [2], 1.92%; in test [3], 3.95%; in test [4] it was 0.85%; in test [5] it was 6.39%; in test [6], 0.99%. The inhibition in [7] was 1.4%; in [8], 0.69%; in test [9] it was 4.67%; in test [10] it was -1.96%.
With `CCCN1CCC(c2ccc(Nc3nc(Nc4cc(F)ccc4C(N)=O)c4cc[nH]c4n3)c(OC)c2)CC1`, the inhibition in [1] was found to be 19.1%; in [2] it was 3.53%; in test [3] it was 8.34%; in test [4], 1.86%; in test [5], 8.95%; in [6] it was 97.5%. For the same molecule, the inhibition in [7] was 86.6%; in test [8], 2.8%; in test [9], 5.54%; in [10], 17.1%.
As to `CC(=O)Nc1cccc(C#Cc2cncnc2Nc2ccc(OCc3cccc(F)c3)c(Cl)c2)c1`, the inhibition in test [1] amounted to 1.79%; in test [2], 0.83%; in test [3] it was 3.28%; in test [4], 4.43%; in test [5], 8.55%; in [6], 1.96%. Also, the inhibition in [7] amounted to 6.45%; in test [8] it was 2.39%; in test [9], 5.22%; in test [10], 1.64%.
`N#Cc1c(NC(=O)CN2CCOCC2)sc2c1CCCC2`: the inhibition turned out to be 5.24% in test [1]; 5.91% in test [2]; 7.6% in [3]; 6.98% in test [4]; 7.71% in test [5]; 3.56% in test [6]. Also, the inhibition in test [7] was 8.62%; in test [8] it was 5.84%; in test [9], 5.84%; in test [10], -5.02%.
Take `COc1ccc2c(-c3ccnc(Nc4cccc(OC(F)(F)F)c4)n3)cnn2n1`: the inhibition in test [1] was 6.33%; in [2], 4.09%; in test [3], 8.45%; in [4] it was 4.8%; in test [5], 17%; in test [6] it was 2.4%. Also, the inhibition is 5.73% in test [7], 4.05% in test [8], 19.1% in [9] and -4.17% in [10].
On to `COc1cc2ncn(-c3cc(OCc4ccccc4C(F)(F)F)c(C(=O)N(C)C)s3)c2cc1OC`, for which the inhibition in test [1] was 1.37%; in test [2] it was 1.14%; in [3] it was 17.4%; in test [4], 2.99%; in test [5] it was 18.7%; in test [6], 0.27%. Besides, the inhibition was 0.78% in [7], 4.85% in test [8], 11.8% in test [9] and -0.33% in [10].
On to `FC(F)(F)c1cccc(-c2nn3ncccc3c2-c2ccnc(Nc3ccc4c(c3)OCCO4)n2)c1`, for which the inhibition in test [1] came to 32.5%; in [2], 5.94%; in test [3], 30.6%; in test [4] it was 3.95%; in [5] it was 30.4%; in test [6], 2.44%. The inhibition in [7] was 3.89%; in [8], 4.21%; in [9] it was 32.1%; in test [10] it was -5.2%.
Consider `CC(C)(CO)CNC(=O)c1ccc2c(c1)/C(=N/Nc1ccc(S(N)(=O)=O)cc1)C(=O)N2`, for which the inhibition was 8.62% in test [1]; -0.6% in test [2]; 12.8% in test [3]; -2.29% in [4]; 10.7% in [5]; -0.91% in test [6]. Moreover, the inhibition in test [7] is -1.23%; in test [8], -1.16%; in test [9], 3.31%; in test [10], 1.56%.
With `Cc1ccc(O)cc1Nc1ccnc2cc(-c3ccccn3)ccc12`, the inhibition in [1] came out at 50.7%; in test [2], 95.5%; in test [3], 98.2%; in test [4] it was 84.3%; in [5], 89.4%; in test [6], 5.32%. Also, the inhibition was 34.1% in test [7], 74.3% in [8], 95.7% in test [9] and -5.44% in test [10].
